About 83,000 compounds went through this panel and 20% of them were active in at least one assay; those are over-represented in the sample as a whole.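 A percent growth of 40 corresponds to 60% growth inhibition; 0 means no net growth; -100 means all cells died. Active threshold: below 10.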 Activity calls are given as the source filed them.
Columns and labels:
Experiment in all cases: NCI-60 one-dose screen, 48 h (100 = growth as untreated, 0 = no growth, -100 = all killed)
Conditions in all cases: 10 µM unless noted
NCI-H23 lung = system: NCI-H23 lung
NCI-H226 lung = system: NCI-H226 lung
NCI-H322M lung = system: NCI-H322M lung
HOP-62 NSCLC = system: HOP-62 NSCLC
NCI-H460 lung = system: NCI-H460 lung
HOP-92 NSCLC = system: HOP-92 NSCLC
A549/ATCC NSCLC = system: A549/ATCC NSCLC
786-0 renal = system: 786-0 renal
COLO 205 colon = system: COLO 205 colon

Measured: growth

c1cc[n+](Cc2ccnc3ccccc23)cc1
inactive: NCI-H23 lung 123% | NCI-H226 lung 93.9% | NCI-H322M lung 111% | HOP-62 NSCLC 94.1% | NCI-H460 lung 106% | HOP-92 NSCLC 47.9% | A549/ATCC NSCLC 107% | 786-0 renal 107% | COLO 205 colon 104%

Cn1c(=O)c2[nH]c(=S)n(Cc3ccccc3)c2n(C)c1=O
inactive: NCI-H23 lung 93.1% | NCI-H226 lung 104% | NCI-H322M lung 118% | HOP-62 NSCLC 70% | NCI-H460 lung 110% | HOP-92 NSCLC 91.8% | A549/ATCC NSCLC 95.2% | 786-0 renal 102% | COLO 205 colon 109%

Cc1cc(-c2ccccc2)cc(C)n1
inactive: NCI-H23 lung 103% | NCI-H226 lung 102% | NCI-H322M lung 105% | HOP-62 NSCLC 112% | NCI-H460 lung 112% | HOP-92 NSCLC 95.4% | A549/ATCC NSCLC 92.7% | 786-0 renal 99% | COLO 205 colon 120%

CCOC(=O)c1cnc2c(C)cc(C)cc2c1NCCCN(C)C
inactive: NCI-H23 lung 35.2% | NCI-H226 lung 36.1% | NCI-H322M lung 20.9% | HOP-62 NSCLC 21.4% | NCI-H460 lung 10.1% | 786-0 renal 29.2%
active: HOP-92 NSCLC 4.88%

C[C@H](C(=O)N[C@@H](Cc1ccc(-c2ccccc2)cc1)C(=O)NC1CC(C)(C)N(C)C(C)(C)C1)c1ccc(-c2ccccc2)c(F)c1
active: NCI-H23 lung -71% | NCI-H226 lung -49.1% | NCI-H322M lung -62.3% | HOP-62 NSCLC -73.5% | NCI-H460 lung -75.8% | HOP-92 NSCLC -75.5% | A549/ATCC NSCLC -79.1% | 786-0 renal -91.3% | COLO 205 colon -69.6%

Cc1ccc2nc(-c3ccc(N(C)C)c(Br)c3)cn2c1
inactive: NCI-H23 lung 92% | NCI-H226 lung 98.4% | NCI-H322M lung 120% | HOP-62 NSCLC 93.4% | NCI-H460 lung 40.3% | HOP-92 NSCLC 126% | A549/ATCC NSCLC 98.9% | 786-0 renal 87.8% | COLO 205 colon 89.3%

CCn1cnc(C[C@H](NC(=O)[C@H](CCCCNC(=O)Nc2cc(C(F)(F)F)cc(C(F)(F)F)c2)NC(=O)Nc2cc(C(F)(F)F)cc(C(F)(F)F)c2)C(=O)OC)c1
active: NCI-H23 lung -65.8% [100 µM] | NCI-H226 lung 2.9% [100 µM] | NCI-H322M lung 5.23% [100 µM] | HOP-62 NSCLC -75.3% [100 µM] | NCI-H460 lung -41.1% [100 µM] | HOP-92 NSCLC -45.4% [100 µM] | A549/ATCC NSCLC -75.3% [100 µM] | 786-0 renal -54.3% [100 µM] | COLO 205 colon -100% [100 µM]

O=C1/C(=C\c2coc3ccccc3c2=O)c2ccccc2N1c1c(Cl)cccc1Cl
inactive: NCI-H23 lung 55.4% | NCI-H226 lung 90.7% | NCI-H322M lung 73.7% | HOP-62 NSCLC 68.2% | NCI-H460 lung 19% | HOP-92 NSCLC 32.1% | A549/ATCC NSCLC 26.6% | 786-0 renal 27% | COLO 205 colon 55.3%

CCOC1Oc2ccccc2C(=O)/C1=N/c1nccs1 (stereo unspecified)
active: HOP-92 NSCLC -23.6%
inactive: NCI-H23 lung 95.2% | NCI-H226 lung 84% | NCI-H322M lung 99.7% | HOP-62 NSCLC 92.7% | NCI-H460 lung 106% | A549/ATCC NSCLC 111% | 786-0 renal 100% | COLO 205 colon 95.1%

Cc1n(Cc2ccc3ccccc3c2)cc[n+]1Cc1ccc2ccccc2c1
active: NCI-H23 lung 5.53% | NCI-H460 lung 9.12% | HOP-92 NSCLC -20.3% | COLO 205 colon -57.2%
inactive: NCI-H226 lung 19% | NCI-H322M lung 48.9% | HOP-62 NSCLC 18% | 786-0 renal 34%

NC(=O)c1cc(Br)cc(Br)c1NS(=O)(=O)c1ccccc1
inactive: NCI-H23 lung 100% | NCI-H226 lung 95.3% | NCI-H322M lung 94.5% | HOP-62 NSCLC 98% | NCI-H460 lung 102% | HOP-92 NSCLC 93.6% | 786-0 renal 108% | COLO 205 colon 101%

COc1ccc2c(c1)CC[C@@H]1[C@@H]2CC[C@]2(C)[C@@H](O)C(=O)C[C@@H]12
inactive: NCI-H23 lung 102% | NCI-H226 lung 114% | NCI-H322M lung 91.3% | HOP-62 NSCLC 103% | NCI-H460 lung 102% | HOP-92 NSCLC 116% | A549/ATCC NSCLC 99.6% | 786-0 renal 106% | COLO 205 colon 102%

COc1ccc(N2CCN(CC(=O)N3CCN(c4nnc(-c5ccc(Cl)cc5)c(-c5ccc(Cl)cc5)n4)CC3)CC2)cc1
inactive: NCI-H23 lung 81.7% | NCI-H226 lung 57.9% | NCI-H322M lung 69.3% | HOP-62 NSCLC 93.3% | NCI-H460 lung 52.4% | HOP-92 NSCLC 50.3% | 786-0 renal 60.4% | COLO 205 colon 86%
active: A549/ATCC NSCLC -8.6%

N#Cc1c(-c2ccccc2)cc(-c2ccccc2)n(CCCCC(=O)O)c1=O
inactive: NCI-H23 lung 90% | NCI-H226 lung 91% | NCI-H322M lung 98.6% | HOP-62 NSCLC 90.9% | NCI-H460 lung 102% | HOP-92 NSCLC 93.7% | A549/ATCC NSCLC 94.7% | 786-0 renal 93.7% | COLO 205 colon 108%

Nc1nc(NC2CC2)c2ncn(C3C=CC(CO)C3)c2n1 (stereo unspecified)
inactive: NCI-H23 lung 107% | NCI-H226 lung 91.4% | NCI-H322M lung 94% | HOP-62 NSCLC 104% | NCI-H460 lung 118% | HOP-92 NSCLC 97% | A549/ATCC NSCLC 108% | 786-0 renal 107% | COLO 205 colon 121%

COc1ccc2c(=O)c(OC)c(-c3cc(OC)c(OC)c(OC)c3)oc2c1
inactive: NCI-H23 lung 86.4% | NCI-H226 lung 91.3% | NCI-H322M lung 89.1% | HOP-62 NSCLC 82.8% | NCI-H460 lung 102% | HOP-92 NSCLC 46.5% | A549/ATCC NSCLC 44.1% | 786-0 renal 67.8% | COLO 205 colon 129%

O=C(Oc1cccc2ccccc12)c1ccccc1C(=O)c1ccccc1
inactive: NCI-H23 lung 93% | NCI-H226 lung 105% | NCI-H322M lung 101% | HOP-62 NSCLC 101% | NCI-H460 lung 93.2% | HOP-92 NSCLC 54.5% | 786-0 renal 103%

CC(C)=CCNc1ncnc2c1ncn2C1OC(COP(=O)(O)O)C(O)C1O (stereo unspecified)
inactive: NCI-H23 lung 57.8% | NCI-H226 lung 45.7% | NCI-H322M lung 41.1% | HOP-62 NSCLC 46.1% | NCI-H460 lung 80.3% | HOP-92 NSCLC 74.5% | 786-0 renal 43.3% | COLO 205 colon 63%

O[N+]1=CC=CCC1=S.On1ccccc1=S.[Zn]
active: NCI-H23 lung -53.1% | NCI-H226 lung -85.9% | NCI-H322M lung -87.3% | HOP-62 NSCLC -86.8% | NCI-H460 lung -70.5% | HOP-92 NSCLC -64.5% | 786-0 renal -74.2% | COLO 205 colon -74.9%

O=C1OC(Oc2ccccc2)(c2ccccc2)c2ccccc21 (stereo unspecified)
inactive: NCI-H23 lung 105% | NCI-H226 lung 107% | NCI-H322M lung 128% | HOP-62 NSCLC 106% | NCI-H460 lung 99.1% | HOP-92 NSCLC 88% | 786-0 renal 101% | COLO 205 colon 112%

N/C(=N\C(N)=N\c1nc2ccccc2s1)c1ccnc(Cl)c1
inactive: NCI-H23 lung 43.4% | NCI-H226 lung 48.8% | NCI-H322M lung 70.1% | HOP-62 NSCLC 44.4% | NCI-H460 lung 17.3% | HOP-92 NSCLC 73.9% | 786-0 renal 41.1% | COLO 205 colon 18.1%

CC1C(C)N(C(=O)CCl)c2ccccc2N1C(=O)CCl (stereo unspecified)
inactive: NCI-H226 lung 13.7%
active: NCI-H23 lung -61.1% | NCI-H322M lung 3.9% | HOP-62 NSCLC -67.3% | NCI-H460 lung -37.3% | HOP-92 NSCLC -40.7% | 786-0 renal -55.1% | COLO 205 colon -70.6%

CCCCc1ccc(C(N)=O)nc1
inactive: NCI-H23 lung 102% | NCI-H226 lung 86.5% | NCI-H322M lung 103% | HOP-62 NSCLC 99.3% | NCI-H460 lung 108% | HOP-92 NSCLC 62.5% | 786-0 renal 92.6% | COLO 205 colon 118%

Cn1ccnc1C(=O)/C=C/c1ccc(C(=O)Nc2nc3ccccc3[nH]2)cc1
inactive: NCI-H23 lung 23.3% | NCI-H226 lung 82.4% | NCI-H322M lung 43.8% | HOP-62 NSCLC 34.1% | NCI-H460 lung 10.9% | HOP-92 NSCLC 52.8% | 786-0 renal 23.6% | COLO 205 colon 55.1%

COc1cc(OC)c2c(c1Cl)O[C@]1(C2=O)C(OCc2ccccc2)=CC(=O)C[C@H]1C
inactive: NCI-H23 lung 20.9% | NCI-H226 lung 45.8% | NCI-H322M lung 36.4% | 786-0 renal 37.8%
active: HOP-62 NSCLC 5.17% | NCI-H460 lung 6.23% | HOP-92 NSCLC -16.7% | COLO 205 colon -32.6%

Nc1ccc(Oc2c(F)c(F)c(Oc3ccc(N)cc3)c(F)c2F)cc1
active: NCI-H322M lung -4.94%
inactive: NCI-H23 lung 96.5% | NCI-H226 lung 104% | HOP-62 NSCLC 101% | NCI-H460 lung 112% | HOP-92 NSCLC 80.5% | 786-0 renal 106% | COLO 205 colon 108%

O=C(Nc1cccc(Cl)c1)Nc1cccc(Cl)c1
inactive: NCI-H23 lung 35.8% | NCI-H226 lung 81.1% | NCI-H322M lung 79.1% | HOP-62 NSCLC 88.2% | NCI-H460 lung 52% | HOP-92 NSCLC 87.6% | 786-0 renal 77.1% | COLO 205 colon 89.2%

O=C(COc1ccc(/C=C2\Oc3ccc4ccccc4c3C2=O)cc1)c1ccc([N+](=O)[O-])cc1
inactive: NCI-H23 lung 96.5% | NCI-H226 lung 105% | NCI-H322M lung 99.9% | HOP-62 NSCLC 118% | NCI-H460 lung 104% | HOP-92 NSCLC 96.7% | 786-0 renal 103% | COLO 205 colon 134%

C[C@H]1C(=O)N2c3ccccc3[C@@]3(O)C[C@@H](n4cnc5ccccc5c4=O)C(=O)N1[C@@H]23
inactive: NCI-H23 lung 106% | NCI-H226 lung 98.1% | NCI-H322M lung 109% | HOP-62 NSCLC 97.4% | NCI-H460 lung 107% | HOP-92 NSCLC 102% | 786-0 renal 102% | COLO 205 colon 110%

C[C@]12CCC(=O)C=C1CC[C@H]1[C@@H]3C[C@@H](O)[C@](O)(C(=O)CO)[C@@]3(C)C[C@H](O)[C@@]12F
inactive: NCI-H23 lung 110% | NCI-H226 lung 83.1% | NCI-H322M lung 128% | HOP-62 NSCLC 101% | NCI-H460 lung 93.4% | HOP-92 NSCLC 80.3% | 786-0 renal 111% | COLO 205 colon 103%

Reference: PubChem BioAssay (NCI)
